Source: the supplement of paper PMC11417369
± gives the standard deviation of the averaged measurements. Over roughly 25,000 sequences, “ln(normalized median fluorescence intensity)” has its median near 10; the highest 2% begin near 12. The sample holds the highest values, similar sequences and a random draw of the others, so the mix is not that of the screen.

What follows are sequences tested on PfAP2-G AP2 domain (GST-tagged) (assay: gcPBM binding intensity (ln(normalized median fluorescence intensity)); higher = stronger DNA binding).
In short: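 Plasmodium falciparum DNA-binding domains carrying a GST tag were expressed in E. coli and applied for 1 h, at about 25 μg on average, to an Agilent 4 × 180k array. The array held primer-extended double-stranded 36-bp intergenic genomic probes together with negative controls, and binding took place in 1× PBS with 1% milk, 0.2 mg/ml BSA, 0.5% salmon testes DNA and 0.03% Triton X-100. An Alexa488 anti-GST antibody detected bound protein, and the array was scanned at 488 nm. Binding intensity is taken as the highest Masliner-normalised natural-log median intensity across replicate spots of either probe orientation.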

Row | Sequence | gcPBM binding intensity (ln)
1 | AATTAAAAAAAATACACACACACATACACATATATA [CACACA_site3298] | 10.2 ± 0.22
2 | AACATATAAAAATGTGCACACACACCCATATATATA [CACACA_site1525] | 10.4 ± 0.3
3 | TATGGAACACACCTTAATATGTGATAAAATATGATA [GTGCAC_negctrl_site718] | 10 ± 0.2
4 | ATTTTGTTATTATATATATATATATATATATATATA [XGTACX_negctrl_site590] | 9.89 ± 0.49
5 | CATTATGTTGTAAATACACACATACAGATACATACA [CACACA_site4565] | 10.3 ± 0.16
6 | AATATAGATATAAAAAGTACATTATATATATATATA [XGTACX_site6899] | 11.3 ± 0.78
7 | TTGTATTATTAAATTATAAAACCTATAATTATGGAT [GTGCAC_negctrl_site340] | 9.68 ± 0.099
8 | TTTTCTTACATGAGTGTACACACTTTTTTTCAGAAA [CACACA_site70] | 11.6 ± 0.91
9 | GAAATGTGTAGACACGCACACACAAAAAAATATATA [CACACA_site2912] | 10.2 ± 0.34
10 | TAACTACTAGAAAAAACACACAAAAAGTAAATATAT [CACACA_site2740] | 10.045 ± 0.007
11 | AAAAAAAAAAAAATGTAATTTTTTAATTATTTATAT [GTGCAC_negctrl_site436] | 9.47 ± 0.11
12 | TTATAAAACACAAAATGTACAAAAAATTATAATTAA [XGTACX_site6859] | 10.7 ± 0.33
13 | AAAAAAAAAAGACACACACACACACGGAGATATATA [CACACA_site6216] | 10.1 ± 0.22
14 | TGGTTAATATGTGAAAGTACATATTATATTAAAATG [XGTACX_site2636] | 11.1 ± 0.58
15 | TTTGATGGTACACGTACACACCTTGCAAATATTTTT [CACACA_site4645] | 11.8 ± 1
16 | CTTATTTAAGAGTATGAACACACATCATACACATAT [CACACA_site9205] | 10.3 ± 0.23
17 | ATATATATATATATATGTACTTATTTATTTTATATA [XGTACX_site8810] | 11.5 ± 1.1
18 | ATTATATTATATATATGTACATATATATATCATAAT [XGTACX_site1] | 11.1 ± 0.66
19 | TATACAATATAAAATACACACGCACCCAAAAAAAAA [CACACA_site9174] | 10.6 ± 0.4
20 | ATATATATATATATATGTACACATATATTTCTTTTC [XGTACX_site3443] | 11.4 ± 0.91
21 | ATTTTCTTATATATATTTTGTATATATTTTGTACAT [CACACA_negctrl_site1496] | 10.5 ± 0.39
22 | AAATATATATAAGCGTGTACACATTCTGAGTGTTGT [XGTACX_site1088] | 11.7 ± 1.1
23 | AATAAATAAATATATTGTACATATATATATATATAT [XGTACX_site8627] | 11 ± 0.53

Row | Sequence | gcPBM binding intensity (ln)
24 | CCACATATACAAAACACACACACAACGTTTTAATAA [CACACA_site1978] | 10.1 ± 0.16
25 | AAGAATATTAATATAAATAAGTAAATAAATAAATAA [CACACA_negctrl_site417] | 9.78 ± 0.11
26 | CTTCCTATATTTTACTGTACTTTTTTTTTTTTTTTT [XGTACX_site4016] | 11.7 ± 0.98
27 | AAAAATTTATTTAAAAGTACATAAAATAAAGGTGGA [XGTACX_site7591] | 11.4 ± 0.69
28 | GCAAATGTGAAAACGTGTACACATTTTATTTAATTT [XGTACX_site8000] | 11.7 ± 1
29 | AAAATGTGCCCACGCGTACACACAAAAAAAGAAAAA [CACACA_site2004] | 11.6 ± 0.79
30 | CCATATGATATATATTGTACATTATATATTATTTCT [XGTACX_site1697] | 10.7 ± 0.45
31 | AAAAATATTAAAAGGCGTACAATACCTGTATGCAAC [XGTACX_site6069] | 11.6 ± 1
32 | AAAAAAAAAAAAAAAAGTACAGACGTCAAAAAAAAA [XGTACX_site4817] | 11.6 ± 0.76
33 | TTTGAACTTTTATATACACACATTATTATAGTATAG [CACACA_site6851] | 10.04 ± 0.071
34 | ACATCATATTAAGAAAGTACAAAAAGAGAACATATA [XGTACX_site1268] | 11 ± 0.4
35 | TTGTATTAAAATCAAGTGCATATAATTTAAGTTCAT [GTGCAC_site9495] | 10 ± 0.16
36 | AGTCTGAATAAAATTACACACATATACAGATATATA [CACACA_site5054] | 9.8 ± 0.014
37 | AAGAAAAAACAAACATGTACACATAATTTAGTTTTT [XGTACX_site3121] | 11.4 ± 0.89
38 | TTTATATGTTTTAAGTGTACACATATAATGTATTTT [XGTACX_site3069] | 11.6 ± 0.91
39 | ATGTTGTGTATATATACACACATACATATATATATA [CACACA_site8461] | 10.4 ± 0.43
40 | AATTAATGGGTACATACACACATATATACATACATA [CACACA_site742] | 11.4 ± 1
41 | AAAAAAAATATATAAACACACATATTTATATACTCA [CACACA_site4984] | 9.665 ± 0.092
42 | AAACGATTAATGTGTACACACATAGTTATAAACATA [CACACA_site7073] | 11.7 ± 1.2
43 | ATAACAAAATAAAACACACACACAAATGTACAGATA [CACACA_site5358] | 11.1 ± 0.72
44 | TTTTTTTTTTTAAATTGTACTTATTTTATATTATAT [XGTACX_site1077] | 11.4 ± 0.9
45 | TTTCAAACAAAAAGACGTACACTGAAGTTATCCGTC [XGTACX_site8824] | 11.8 ± 1
